Results filed as inconclusive are left out. Active and inactive are the calls of the source. Rule for the calls, unless noted: active = hit-call score of the fitted dose curve at least 0.9, where 1 is the maximum; inconclusive = response in the unintended direction; inactive = score below 0.9.
Tests used:
[1] = target: Cellular tumor antigen p53 (Homo sapiens) (UniProt P04637); assay: TOX21_p53_BLA_p2_ratio: Tox21 HCT-116 p53 Agonism Beta-lactamase Assay, Ratio, Phase 2 (AID 2283592)
Summary of the method: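 In this cell-based reporter format, HCT116 cells were dosed with chemicals delivered from DMSO by 217-fold dilution and incubated 16 h at 37C. Emission at 460 and 530 nm after 2 h CCF4-AM loading provided the ratio, fitted upward versus DMSO.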

[2] = TOX21_p53_BLA_p3_viability: Viability Assessment in the Tox21 HCT-116 p53 Agonism Beta-lactamase Assay, Phase 3 (AID 2283593);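 note: cells exposed to compound for 16 h before reading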
Summary of the method: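 HCT116 cells, 4000/well, dosed 5 h after plating by pin transfer (217-fold dilution from DMSO stock) and incubated 16 h at 37C, 5% CO2. Viability read as ATP luminescence with CellTiter-Glo after 30 min at room temperature.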

[3] = target: Cellular tumor antigen p53 (Homo sapiens) (UniProt P04637); assay: TOX21_p53_BLA_p3_ratio: Tox21 HCT-116 p53 Agonism Beta-lactamase Assay, Ratio, Phase 3 (AID 2283596)
Summary of the method: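 HCT116 p53-bla cells (4000/well) given compound in DMSO (217-fold dilution) after 5 h, incubated 16 h at 37C. CCF4-AM substrate 2 h at room temperature; 460/530 nm emission ratio, gain fitted against DMSO.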

[4] = TOX21_p53_BLA_p4_viability: Viability Assessment in the Tox21 HCT-116 p53 Agonism Beta-lactamase Assay, Phase 4 (AID 2283597);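 note: hits lower the luminescence signal meaning cytotoxicity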
Summary of the method: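 We seeded HCT116 p53 reporter cells at 4000/well and waited 5 h. We then added compounds in DMSO at a 217-fold dilution and incubated for 16 h. Viability was read as CellTiter-Glo luminescence after 30 min at RT.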

[5] = target: Cellular tumor antigen p53 (Homo sapiens) (UniProt P04637); assay: TOX21_p53_BLA_p5_ratio: Tox21 HCT-116 p53 Agonism Beta-lactamase Assay, Ratio, Phase 5 (AID 2283599)
Summary of the method: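 HCT-116 p53-bla cells (4000/well) plated 5 h, dosed with compound (217-fold DMSO dilution) for 16 h at 37 C; CCF4-AM substrate 2 h at room temperature. Activity is the 460/530 nm emission ratio (405 nm excitation), fitted in gain-of-signal direction versus DMSO.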

[6] = target: Cellular tumor antigen p53 (Homo sapiens) (UniProt P04637); assay: TOX21_p53_BLA_p4_ratio: Tox21 HCT-116 p53 Agonism Beta-lactamase Assay, Ratio, Phase 4 (AID 2283601)
Summary of the method: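 HCT-116 p53 beta-lactamase reporter cells (4000/well) preincubated 5 h, then compound (217-fold dilution of DMSO stock) for 16 h at 37C. CCF4-AM substrate added 2 h at room temperature; 460/530 nm emission ratio fitted upward versus DMSO.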

[7] = TOX21_p53_BLA_p5_viability: Viability Assessment in the Tox21 HCT-116 p53 Agonism Beta-lactamase Assay, Phase 5 (AID 2283600)
Summary of the method: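 Compounds, pinned from DMSO at 217-fold dilution, were left on the cells for 16 h. The viability endpoint was ATP content measured by CellTiter-Glo luminescence, where falling signal reflects cytotoxicity.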

PGR (gene 5241) [8] = target: PGR (gene 5241) (UniProt P06401); assay: TOX21_PR_BLA_Followup_Agonist_ratio: Tox21 HEK293 Progesterone Receptor (PR) Agonism Beta-lactamase Follow-Up Assay, Ratio (AID 2283933)
Summary of the method: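 PR-UAS-bla HEK293T cells (GAL4-UAS beta-lactamase reporter) in medium with 2% charcoal-stripped FBS received compounds after 6 hr at 37C, then incubated 16 hr. LiveBLAzer FRET substrate added, 2 hr room temperature; cleaved/uncleaved (ch2/ch1) ratio fitted upward versus DMSO.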

PGR (gene 5241) [9] = target: PGR (gene 5241) (UniProt P06401); assay: TOX21_PR_LUC_Followup_Agonist: Tox21 HEK293 Progesterone Receptor (PR) Agonism Luciferase Follow-Up Assay (AID 2283937; active = hit-call score of the fitted dose curve at least 0.9, where 1 is the maximum; inactive = score below 0.9)
Summary of the method: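 HEK293-PR-A-luc cells, pre-cultured 5 days in medium with 10% charcoal-stripped FBS, were seeded at 3,000 cells/well, rested 5 h at 37C, then exposed to compounds 16 h at 37C; luciferase read by ONE-Glo luminescence after 30 min.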

[10] = TOX21_PR_BLA_Followup_Antagonist_viability: Viability Assessment in the Tox21 HEK293 Progesterone Receptor (PR) Antagonism Beta-lactamase Follow-Up Assay (AID 2283936);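 note: hits lower the luminescence signal meaning cytotoxicity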
Summary of the method: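 PR-UAS-bla HEK293T cells (3,000/well, 2% charcoal-stripped FBS) given compound plus R5020 agonist, 16 h at 37C. CellTiter-Glo added after bla read, 30 min at room temperature; luminescence loss indicates cytotoxicity.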

[11] = CCTE_Harrill_HTTr_Viability_MCF7: CCTE's 6-hour Cell Viability Assessment for the High-Throughput Transcriptomics (HTTr) Platform, in MCF-7 cells cultured in DMEM + 10% fetal bovine serum, Harrill Lab (AID 2284010; active = hit-call score of the fitted dose curve at least 0.9, where 1 is the maximum; inactive = score below 0.9)
Summary of the method: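 Membrane integrity was scored by high-content imaging of propidium iodide dye exclusion after a 6 h exposure across an eight-point dilution series. Data were fitted bidirectionally relative to DMSO as negative control and baseline.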

[12] = CCTE_Harrill_HTTr_CellCount_MCF7: CCTE's Cell Proliferation Assessment for the High-Throughput Transcriptomics (HTTr) Platform, Harrill Lab (AID 2284012);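 note: cells exposed to compound for six hours; intended direction is loss of nuclei count meaning fewer cells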
Summary of the method: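 MCF-7 cells were exposed for 6 h to an eight-point dilution series; Hoechst-labeled nuclei were counted by high content imaging. Curves were fitted bidirectionally against DMSO as negative control and baseline, with signal loss indicating reduced cell count.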

Measured: AC50

Cellular tumor antigen p53 (Homo sapiens), sequence (P04637 whole entry, looked up): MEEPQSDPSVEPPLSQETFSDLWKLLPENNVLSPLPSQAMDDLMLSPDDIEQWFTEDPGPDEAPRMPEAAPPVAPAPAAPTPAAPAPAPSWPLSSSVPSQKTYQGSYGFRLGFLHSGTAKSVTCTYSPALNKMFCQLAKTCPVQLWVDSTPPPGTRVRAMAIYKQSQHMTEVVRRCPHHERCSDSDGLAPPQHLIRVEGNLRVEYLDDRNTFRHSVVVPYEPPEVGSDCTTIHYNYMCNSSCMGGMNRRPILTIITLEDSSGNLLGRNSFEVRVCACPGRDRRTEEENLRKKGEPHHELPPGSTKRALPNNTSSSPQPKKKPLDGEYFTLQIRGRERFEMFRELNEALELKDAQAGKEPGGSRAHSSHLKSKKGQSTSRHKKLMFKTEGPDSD
PGR (gene 5241), sequence (P06401 whole entry, looked up, the tested form may be a part): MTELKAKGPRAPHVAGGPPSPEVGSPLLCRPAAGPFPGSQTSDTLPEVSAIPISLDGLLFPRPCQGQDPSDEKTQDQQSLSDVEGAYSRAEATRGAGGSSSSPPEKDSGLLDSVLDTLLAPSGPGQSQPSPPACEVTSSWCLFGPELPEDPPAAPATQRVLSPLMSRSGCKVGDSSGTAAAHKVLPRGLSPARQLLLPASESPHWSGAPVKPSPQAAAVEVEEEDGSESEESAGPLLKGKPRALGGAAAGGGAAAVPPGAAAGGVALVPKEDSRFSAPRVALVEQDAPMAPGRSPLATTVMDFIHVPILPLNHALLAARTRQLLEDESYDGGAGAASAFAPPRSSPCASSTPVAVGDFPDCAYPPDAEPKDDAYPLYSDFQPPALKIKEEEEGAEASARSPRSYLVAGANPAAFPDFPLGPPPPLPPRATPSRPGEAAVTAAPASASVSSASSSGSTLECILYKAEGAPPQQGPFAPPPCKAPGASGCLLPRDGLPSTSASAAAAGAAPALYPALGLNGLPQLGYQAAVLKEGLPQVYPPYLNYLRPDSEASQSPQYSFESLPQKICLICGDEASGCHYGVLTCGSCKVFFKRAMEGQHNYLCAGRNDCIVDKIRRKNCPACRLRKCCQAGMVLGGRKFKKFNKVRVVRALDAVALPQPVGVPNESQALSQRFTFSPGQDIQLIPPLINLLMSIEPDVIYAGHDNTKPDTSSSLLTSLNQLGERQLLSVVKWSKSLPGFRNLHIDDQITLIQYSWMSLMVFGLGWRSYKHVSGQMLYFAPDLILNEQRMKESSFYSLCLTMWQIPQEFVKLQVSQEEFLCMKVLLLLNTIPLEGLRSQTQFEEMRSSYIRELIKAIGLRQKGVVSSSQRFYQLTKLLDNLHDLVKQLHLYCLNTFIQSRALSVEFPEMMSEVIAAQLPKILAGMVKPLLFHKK

CCCC1CCCCN1 (centres undefined)
inactive: [1] | [2] | [3] | [4] | [5] | [6]

O=c1[nH]cc(N(CCCl)CCCl)c(=O)[nH]1
active: [3] 23 µM
inactive: [1] | [2] | [4] | [5] | [6]

CN1C(=O)NC(=O)C(C)(C2=CCCCC2)C1=O (centres undefined)
inactive: [1] | [2] | [3] | [5] | [7] | [6]

C=C(C)CCl
inactive: [1] | [2] | [3] | [5] | [7]

Clc1ccc2ccccc2c1
inactive: [1] | [2] | [3] | [5] | [6]

CN[C@H]1C[C@@H](N)[C@H](O)[C@@H](O[C@@H]2O[C@H](CO)[C@H](O)[C@@H]3OC4(O[C@H]23)O[C@H](C(N)CO)[C@H](O)[C@H](O)C4O)[C@@H]1O (some centres undefined)
inactive: [1] | [2] | [3] | [4] | [5] | [6]

COc1ccc2c(c1OC)C(=O)O[C@H]2[C@@H]1c2cc3c(cc2CCN1C)OCO3
inactive: [1] | [2] | [3] | [5] | [7] | [6]

C=C1C[C@@H]2[C@H](CC[C@]3(C)C(=O)CC[C@@H]23)[C@@]2(C)C=CC(=O)C=C12
inactive: PGR (gene 5241) [8] | PGR (gene 5241) [9]

C[C@]1(O)CC[C@H]2[C@@H]3CCC4=CC(=O)CC[C@]4(C)[C@@]3(F)[C@@H](O)C[C@@]21C
inactive: [10]

C[C@H]1CCC[C@H](O)CCCCCc2cc(O)cc(O)c2C(=O)O1
inactive: [10]

CC(N)=S
inactive: [11] | [12]

Cn1c(CCCC(=O)O)nc2cc(N(CCCl)CCCl)ccc21
active: [1] 27.1 µM | [3] 31.3 µM | [5] 33.1 µM | [6] 32.4 µM
inactive: [4]

NC1=NC(=O)N2CC12 (centres undefined)
inactive: [1] | [3] | [4] | [5] | [6]

C[C@H]1CNCCc2ccc(Cl)cc21
inactive: [1] | [3] | [4] | [6]

C[C@]12CC[C@H]3[C@@H](CCC4=C(O)C(=O)CC[C@@H]43)[C@@H]1CC[C@@H]2OC(=O)CCC1CCCC1
inactive: [1] | [3] | [4] | [6]

OCC(Br)CBr (centres undefined)
inactive: [1] | [3] | [4] | [5] | [7] | [6]

CN1C(=O)CN=C(c2ccccc2)c2cc([N+](=O)[O-])ccc21
inactive: [1] | [3] | [4] | [5] | [7]

[Cl][Sn]([Cl])([Cl])[Cl]
inactive: [1] | [3] | [4] | [5] | [7]

Oc1ccc2[nH]cc(CCCCN3CC=C(c4ccccc4)CC3)c2c1
inactive: [1] | [3] | [4] | [5] | [7] | [6]

O=C(Cl)C(Cl)Cl
inactive: [1] | [3] | [5] | [7] | [6]

O=C1NCN(c2ccccc2)C12CCN(CCCOc1ccc(F)cc1)CC2
inactive: [1] | [3] | [4] | [7] | [6]

Cc1ccc2cc(C)ccc2c1
inactive: [1] | [3] | [5] | [7] | [6] | [11] | [12]

CCCCCCBr
inactive: [1] | [3] | [4] | [5] | [6]

COc1ccc(C(CN(C)C)C2(O)CCCCC2)cc1 (centres undefined)
inactive: [1] | [3] | [5] | [7] | [6]

C(COCC1CO1)OCC1CO1 (centres undefined)
inactive: [1] | [3] | [4] | [5] | [7] | [6]

Oc1cccc(Cl)c1Cl
inactive: [1] | [3] | [4] | [5] | [7] | [6]

CN(C)CCc1c[nH]c2cccc(O)c12
inactive: [1] | [3] | [4] | [5]

ClC=CCl
inactive: [1] | [3] | [4] | [5] | [7] | [6]

[O-][Br+2]([O-])O
inactive: [1] | [3] | [4] | [6]

CCOP(=S)(OCC)SCCl
inactive: [1] | [3] | [4] | [7] | [6]
